Assay results as given in PubChem BioAssay AID1117353 (Cheminformatics & Chemogenomics Research Group (CCRG), …, 2015).
The source made the active and inactive calls. Rule as the data show it: active = inhibition above about 50%; inactive = the rest.

Biological target: Vascular endothelial growth factor receptor 2 (Homo sapiens) (UniProt P35968)
Assay: VEGFR2 inhibitors, primary assay, biochemical, Homo sapiens, LANCE Ultra TR-FRET, NPC library (AID 1117353)
Settings: LANCE Ultra TR-FRET kinase assay; series mostly up to 20 µM; inhibition: at the top concentration

Chain of Vascular endothelial growth factor receptor 2 (Homo sapiens) (P35968 whole entry, looked up): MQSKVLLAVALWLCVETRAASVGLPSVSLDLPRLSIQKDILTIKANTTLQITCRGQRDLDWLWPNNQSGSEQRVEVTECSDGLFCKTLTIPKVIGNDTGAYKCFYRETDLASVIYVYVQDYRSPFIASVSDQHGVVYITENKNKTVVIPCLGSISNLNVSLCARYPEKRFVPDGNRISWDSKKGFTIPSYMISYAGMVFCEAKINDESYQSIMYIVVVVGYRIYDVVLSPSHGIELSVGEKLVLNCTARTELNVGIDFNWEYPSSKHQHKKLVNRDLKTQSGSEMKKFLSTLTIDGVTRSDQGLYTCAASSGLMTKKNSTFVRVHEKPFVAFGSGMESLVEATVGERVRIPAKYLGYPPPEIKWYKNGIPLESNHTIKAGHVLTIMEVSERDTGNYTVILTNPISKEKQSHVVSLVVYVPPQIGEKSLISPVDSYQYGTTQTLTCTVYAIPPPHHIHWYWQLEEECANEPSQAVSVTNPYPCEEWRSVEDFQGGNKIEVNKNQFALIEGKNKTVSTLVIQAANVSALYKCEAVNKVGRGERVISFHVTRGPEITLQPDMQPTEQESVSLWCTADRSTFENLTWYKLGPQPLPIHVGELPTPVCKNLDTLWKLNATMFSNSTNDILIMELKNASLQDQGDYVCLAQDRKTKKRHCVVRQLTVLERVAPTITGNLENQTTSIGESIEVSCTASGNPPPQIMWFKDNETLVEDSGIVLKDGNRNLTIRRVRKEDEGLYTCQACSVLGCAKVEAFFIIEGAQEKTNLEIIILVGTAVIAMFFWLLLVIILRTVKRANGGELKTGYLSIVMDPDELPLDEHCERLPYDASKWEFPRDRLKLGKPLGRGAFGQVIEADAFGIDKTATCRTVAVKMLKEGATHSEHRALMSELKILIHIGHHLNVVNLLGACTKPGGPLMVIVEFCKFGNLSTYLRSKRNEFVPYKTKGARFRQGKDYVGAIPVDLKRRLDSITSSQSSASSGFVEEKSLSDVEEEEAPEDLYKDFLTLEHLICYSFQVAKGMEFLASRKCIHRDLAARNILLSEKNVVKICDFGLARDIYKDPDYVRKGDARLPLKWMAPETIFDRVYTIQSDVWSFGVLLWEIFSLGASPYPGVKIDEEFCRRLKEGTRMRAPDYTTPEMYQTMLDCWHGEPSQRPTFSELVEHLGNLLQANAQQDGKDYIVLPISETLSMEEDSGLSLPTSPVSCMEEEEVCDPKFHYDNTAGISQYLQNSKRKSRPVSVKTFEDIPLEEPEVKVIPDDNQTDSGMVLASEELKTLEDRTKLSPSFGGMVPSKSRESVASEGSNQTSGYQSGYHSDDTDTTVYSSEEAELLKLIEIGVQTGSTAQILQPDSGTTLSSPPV

Compound | inhibition
Cc1ccc([N+](=O)[O-])[c]2c1[O][Hg]2 | 43.9% (inactive)
O=C(CCl)c1ccc(Cl)cc1Cl | -9.46% (inactive)
C=C(C)[C@H]1Cc2c(ccc3c2O[C@@H]2COc4cc(OC)c(OC)cc4[C@@H]2C3=O)O1 | 17.2% (inactive)
